Where “and” joins values, the source holds several entries; their conditions need not be identical. Equal values may be shown once. Among all 5,500 compounds or so, about 2,000 (36%) were called active. Roughly 18% stayed inconclusive and do not appear here. Cut-off read from the data, not from the text of the source: active = normalized growth mostly below about 0.91 (no sharp cut-off); inconclusive = no clear call, values can overlap the other calls; inactive = mostly above about 0.92. The list shows a part of the results.
Assay: chemical genetic growth profiling, strain panel (AID 1159580);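 note: tested at 20 µM; growth read once vehicle control cultures reached saturation at 30 °C; 1 = growth at the plate median or of vehicle wells; lower values mean less growth of the strain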
Conditions: S. cerevisiae deletion strains, growth OD

Measured: normalized growth

COc1ccc([C@@H]2CC(=O)c3c(O)cc(O)cc3O2)cc1O
inactive: locus YAL013W, strain DEP1, hits give low values 1.03 | locus YAL021C, strain ccr4, hits give low values 0.976 | locus YAL026C, strain drs2, hits give low values 0.978 | locus YAL030W, strain snc1, hits give low values 0.982 | locus YBL061C, strain skt5, hits give low values 0.977 | locus YBR009C, strain hhf1, hits give low values 0.983 | locus YBR021W, strain FUR4, hits give low values 1 | locus YBR023C, strain chs3, hits give low values 0.976 | locus YBR171W, strain sec66, hits give low values 0.999 | locus YBR229C, strain ROT2, hits give low values 1 | locus YBR231C, strain swc5, hits give low values 0.989 | locus YBR279W, strain paf1, hits give low values 0.982 | locus YCL011C, strain gbp2, hits give low values 0.975 | locus YCL016C, strain dcc1, hits give low values 0.961 | locus YCL029C, strain bik1, hits give low values 1.02 | locus YCL061C, strain MRC1, hits give low values 0.978 | locus YCL069W, strain vba3, hits give low values 0.99 | locus YCR088W, strain abp1, hits give low values 0.977 | locus YDL005C, strain med2, hits give low values 0.978 | locus YDL035C, strain GPR1, hits give low values 0.971 | locus YDL040C, strain nat1, hits give low values 0.986 | locus YDL074C, strain BRE1, hits give low values 1 | locus YDL101C, strain DUN1, hits give low values 1.01 | locus YDL185W, strain tfp1, hits give low values 1.01 | locus YDL192W, strain arf1, hits give low values 1 | locus YDR001C, strain nth1, hits give low values 0.973 | locus YDR069C, strain doa4, hits give low values 0.983 | locus YDR101C, strain arx1, hits give low values 1.02 | locus YDR137W, strain rgp1, hits give low values 0.973 | locus YDR159W, strain sac3, hits give low values 0.995 | locus YDR162C, strain NBP2, hits give low values 0.999 | locus YDR195W, strain ref2 0.994 | locus YDR297W, strain sur2, hits give low values 0.976 | locus YDR318W, strain mcm21, hits give low values 0.993 | locus YDR334W, strain swr1, hits give low values 0.985 | locus YDR335W, strain msn5, hits give low values 0.975 | locus YDR388W, hits give low values 1 | locus YDR392W, strain spt3, hits give low values 0.862 | locus YDR502C, strain sam2, hits give low values 0.995 | locus YEL003W, strain gim4, hits give low values 0.976 | locus YEL037C, strain rad23, hits give low values 0.973 | locus YEL061C, strain CIN8 (second series), hits give low values 0.977 | locus YEL061C, strain CIN8, hits give low values 1 | locus YER015W, strain faa2, hits give low values 0.983 | locus YER016W, strain bim1, hits give low values 0.976 | locus YER110C, hits give low values 1.01 | locus YER111C, strain swi4, hits give low values 0.963 | locus YER155C, strain BEM2 (second series), hits give low values 0.926 | locus YER155C, strain BEM2, hits give low values 0.998 | locus YER167W, strain BCK2, hits give low values 1 | locus YFR010W, strain ubp6, hits give low values 0.972 | locus YGL078C, strain dbp3, hits give low values 1 | locus YGL086W, strain mad1, hits give low values 1.03 | locus YGL167C, strain pmr1, hits give low values 0.977 | locus YGL173C, strain kem1, hits give low values 0.978 | locus YGL227W, strain vid30, hits give low values 0.988 | locus YGL240W, strain doc1, hits give low values 0.989 | locus YGL248W, strain PDE1, hits give low values 1.01 | locus YGL253W, strain hxk2, hits give low values 0.961 | locus YGR078C, strain PAC10, hits give low values 1.02 | locus YGR135W, strain pre9, hits give low values 0.979 | locus YGR229C, strain SMI1, hits give low values 0.983 | locus YGR252W, strain gcn5, hits give low values 0.893 | locus YHR013C, strain ard1, hits give low values 0.955 | locus YHR027C, strain rpn1, hits give low values 0.994 | locus YHR030C, strain SLT2, hits give low values 1.01 and 1 | locus YHR079C, strain IRE1 (second series), hits give low values 1.01 | locus YHR079C, strain IRE1, hits give low values 1.01 | locus YHR094C, strain hxt1, hits give low values 1.01 | locus YHR129C, strain ARP1, hits give low values 1 | locus YHR142W, strain chs7, hits give low values 0.918 | locus YHR200W, strain rpn10, hits give low values 0.993 | locus YIL066C, strain RNR3, hits give low values 0.979 | locus YIL073C, strain SPO22, hits give low values 1.05 | locus YIL125W, strain kgd1, hits give low values 1.01 | locus YIR030C, strain dcg1, hits give low values 1.01 | locus YJL092W, strain hpr5, hits give low values 0.976 | locus YJL095W, strain BCK1 (second series), hits give low values 0.978 | locus YJL095W, strain BCK1, hits give low values 1.04 and 1 | locus YJL115W, strain asf1, hits give low values 0.984 | locus YJL129C, strain trk1, hits give low values 0.939 | locus YJL134W, strain LCB3, hits give low values 1 | locus YJL154C, strain vps35, hits give low values 0.98 | locus YJL164C, strain tpk1, hits give low values 0.972 | locus YJL166W, strain qcr8, hits give low values 0.969 | locus YJL168C, strain set2, hits give low values 1 | locus YJL187C, strain SWE1 (second series), hits give low values 1.02 | locus YJL187C, strain SWE1, hits give low values 0.981

— PubChem BioAssay AID1159580 (chemical genetic matrix, 2015)
